Compound activity from PubChem BioAssay.
Hits are enriched below; roughly 6.9% of the tested compounds scored in any of these assays.
MCF10A rereplic: inducers of DNA re-replication in MCF 10A breast cells | AID 624296 | actives 2.9% (n = 350,000) | Potency, µM (series often up to 46.1 µM), without a hit: at the top dose activity, positive = re-replication, most hits filed as activators | MCF 10A DNA re-replication, Hoechst nuclear intensity, 48 h; note: potency is the fitted concentration of half-maximal effect; % of control where 0% means no effect; nearly all actives have a fitted effect of over 50% in size
Vif-APOBEC3G blk: inhibitors of Vif-APOBEC3G interaction; Q9HC16; HeLa A3G-eYFP + Vif (tagged APOBEC3G with the HIV-1 protein that degrades it), YFP fluorescence, overnight; Potency, µM (top dose mostly 46.1 µM), for inactives: top-dose activity, negative = active, actives largely listed as inhibitors; actives 0.076% (n = 410,000); AID 602310; note: potency is the fitted concentration of half-maximal effect; % is set by controls: 0 for no effect and ±100 for the full control effect; nearly all actives have a fitted effect of over 60% in size
Target sequence (Q9HC16 whole entry, looked up): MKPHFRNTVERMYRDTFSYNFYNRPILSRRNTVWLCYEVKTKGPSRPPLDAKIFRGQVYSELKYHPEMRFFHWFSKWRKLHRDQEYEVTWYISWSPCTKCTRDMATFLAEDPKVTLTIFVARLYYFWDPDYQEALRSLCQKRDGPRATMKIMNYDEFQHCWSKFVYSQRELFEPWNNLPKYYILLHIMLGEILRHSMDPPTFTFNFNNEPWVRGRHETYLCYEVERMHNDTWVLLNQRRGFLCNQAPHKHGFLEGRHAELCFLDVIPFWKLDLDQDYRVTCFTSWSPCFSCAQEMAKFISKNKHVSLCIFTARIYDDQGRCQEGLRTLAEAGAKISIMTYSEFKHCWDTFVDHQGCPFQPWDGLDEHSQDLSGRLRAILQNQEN
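HeLa cells stably expressing Vif and C-terminally eYFP-tagged A3G, seeded overnight at 37 deg C, then exposed to compound by pintool overnight at 37 deg C. Rise in yellow fluorescence (Ex 488/Em 500-530, Acumen) marks blocked Vif-driven A3G degradation.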
Vif-A3F inh: Vif-A3F binding inhibition; HeLa A3F-eYFP + Vif (tagged APOBEC3F with the HIV-1 protein that degrades it), YFP fluorescence increase; Potency, µM (doses to about 46.1 µM), without a hit: top-dose activity, negative = active; actives 0.2% (n = 390,000); note: potency is the fitted concentration of half-maximal effect; % of control where 0% means no effect; nearly all actives have a fitted effect of over 65% in size
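Fluorescence increase (Ex 488/Em 500-530) after overnight compound treatment at 37 deg C flags inhibition of Vif-driven A3F-eYFP loss in stable HeLa A3F-eYFP/Vif cells seeded overnight beforehand.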
IL1B secr inh: inhibitors of inflammasome signaling (IL-1 beta secretion); activity change, % at 57.5 µM; AID 743279; actives 4.7% (n = 360,000); THP-1 LPS/ATP IL-1B secretion, AlphaLISA, 16 h; active compounds read low; in the data active = activity change below about -50%; inconclusive = mostly about -30% to -49%; note: % is set by controls: 0 for no effect and ±100 for the full control effect
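THP-1 cells pretreated 1 hr with compounds (up to 57.5 uM final), then stimulated with LPS (250 ng/mL final) plus ATP (1.25 mM final); secreted IL-1B measured by AlphaLISA after 16 hr, decreased signal indicating inhibition.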
Giardia kill: kills Giardia lamblia; actives 0.15% (n = 340,000); Giardia lamblia trophozoite viability; activity change, % at 7.66 µM, hits read low; in the data active = activity change below about -80%; inconclusive = between about -30% and that limit;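 note: parasites exposed to compound for two days anaerobically before the ATP read; % is set by controls: 0 for no effect and ±100 for the full control effect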
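Giardia lamblia trophozoites (100 cells/well) were incubated with compounds for 48 h at 37 deg C under anaerobic conditions. Viability was read as ATP content by one-step luminescence after 15-30 min at room temperature.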
SW480 rereplic: induces DNA re-replication in SW480 colon adenocarcinoma cells. SW480 DNA re-replication, Hoechst DNA content imaging, 48 h. Potency, µM (titrated, usually from 46.1 µM), for the others: at the highest dose re-replication activation, usual class: activators. actives 1.8% (n = 340,000). AID 624297; note: potency is the fitted concentration of half-maximal effect; % of control where 0% means no effect; nearly all actives have a fitted effect of over 55% in size
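DNA re-replication was detected as more nuclei of elevated Hoechst intensity after 48 hr exposure to compound (23 nL pinned per well of 250 cells).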
* marks the source's active call; other numbers are inactive results; ? = inconclusive; nt = no result given; [ ] = dose if it differs, or a comment. Unless noted, calls come from the whole dose curve; as a rule, active = well fitted curve in the direction sought with a large enough effect; inconclusive = small, poorly fitted or top-dose-only effect, or another doubt; inactive = no such curve, though single readings can be large; an effect the other way counts as inactive or inconclusive.

SMILES	MCF10A rereplic	Vif-APOBEC3G blk	Vif-A3F inh	IL1B secr inh	Giardia kill	SW480 rereplic
CC(C)C(=O)NNC(=O)CSc1ncnc2c1cnn2-c1ccccc1Cl	7.2%	-3.6%	?	-3.6	-4.6	9.5%
CCOC(=O)C1(CC2CC2)CCN(Cc2cn(C)c3ccccc23)CC1	20.9%	-10.8%	-15.9%	-81.6*	8.1	-0.7%
COC(=O)c1ccc(NC(=O)CC2C(=O)N(c3cccc(OC)c3)C(=O)N2Cc2cccs2)cc1 (centres undefined)	nt	-4.8%	0.6%	nt	nt	nt
O=C(NNC(=O)c1cc(-c2ccc(Cl)cc2Cl)nc2ccccc12)Nc1ccccc1	?	?	?	-64.0*	-21.8	?
CCOc1cc(C(=O)Nc2ccc3c(c2)OCO3)ccc1OC(F)F	-1.8%	-1.8%	0.9%	-64.7*	-3.5	-10.7%
CCCCn1c(=O)[nH]c(=O)c2c1nc(-c1ccc(OCCC)c(OCC)c1)n2CCOC	23.1µM*	-1.0%	-3.4%	33.8	-12.3	6.4%
Cc1ccc(N2CC(NC(=O)c3cccc(Cl)c3)CC2=O)cc1C (centres undefined)	nt	-2.1%	-0.1%	nt	nt	nt
CCC(=O)c1ccc(/C=C/c2nc3ccccc3n2C)o1	8.2µM*	-1.6%	15.1%	19.0	?	18.4µM*
Cn1nc(-c2ccc(Cl)cc2)c2cc(C(=O)NCCCN3CCCC3)sc21	23.1µM*	6.9%	?	-88.7*	-17.4	?
Cc1cc(NC(=O)NC(=O)c2ccccc2NC(=O)CN)ccc1Oc1ncc(Br)cn1	?	?	1.4%	-15.1	-8.0	2.91µM*
CC(=O)OCCNc1cc(SC(C)C)c2nonc2c1[N+](=O)[O-]	-5.0%	0.0%	2.6%	-22.4	2.0	-1.1%
Cc1cc(C)c(C(=O)/C=C/c2ccc(C(C)C)cc2)c(=O)[nH]1	13µM*	-16.1%	-8.8%	-117.0*	-4.3	?
O=C(Nc1ccc([N+](=O)[O-])cc1)Nc1ccc2c(c1)OCCO2	8.2%	5.9%	0.3%	-68.0*	2.7	?
CCOc1cccc(C(=O)NC(=S)Nc2ccc3c(c2)OCCO3)c1	15.6%	-0.8%	-12.8%	-53.6*	-12.6	1.6%
CCOc1ccc2nc(NC(=O)CSc3ccc(Cl)cc3)sc2c1	13.2%	-4.9%	3.8%	-1.2	-3.1	1.8%
COc1ccc(C(=O)Nc2ccccc2C(=O)Nc2cc(C)ccn2)cc1	?	-4.5%	-9.5%	-22.6	-24.0	46.6%
O=C(C=P(c1ccccc1)(c1ccccc1)c1ccccc1)c1ccccc1-c1ccccc1C(=O)C=P(c1ccccc1)(c1ccccc1)c1ccccc1	63.5%	-22.5%	-17.2%	?	-11.2	13µM*
CNC(=O)CSc1ncnc2c1cnn2-c1ccccc1	0.3%	2.1%	-0.5%	-22.0	11.4	-3.0%
COc1ccc(/C=N/N(C)C2=NS(=O)(=O)c3ccccc32)cc1	4.4%	-1.0%	-1.5%	-6.0	5.9	0.0%
COc1ccccc1CNC(=O)CSc1nc2nc(C)c(Cc3ccccc3Cl)c(C)n2n1	nt	-3.6%	4.2%	nt	nt	nt
COc1ccc(CNc2ncnc3c2[nH]c2cc(OC)c(OC)cc23)cc1	?	-3.1%	7.2%	-94.5*	23.2	21.7%
CCN1C(=O)c2cccc3c(S(=O)(=O)NCCc4c[nH]c5ccccc45)ccc1c23	10.5%	-0.2%	3.0%	12.6	0.8	-2.2%
CC(=O)c1cccc(NC(=O)c2noc3c2CSc2ccccc2-3)c1	nt	-7.5%	-8.0%	nt	nt	nt
O=C(/C=C/c1c(F)cccc1Cl)Nc1ncccn1	2.4%	0.6%	3.6%	-7.7	-3.8	0.5%
Cc1ccc(NC(=S)NCC(C)CSc2ccc(Cl)cc2)cc1 (centres undefined)	17.7%	0.1%	-32.6%	-19.7	1.3	?
SMILES	MCF10A rereplic	Vif-APOBEC3G blk	Vif-A3F inh	IL1B secr inh	Giardia kill	SW480 rereplic
O=c1[nH]c(N/N=C/c2ccccc2)nc2ccccc12	-4.5%	-0.3%	-1.7%	4.5	0.5	-7.0%
Cc1cc(C(=O)CCl)c(C)n1-c1cccc([N+](=O)[O-])c1	?	-22.7%	11.7%	-100.3*	-2.8	?
COc1ccc(NC(=O)CSc2nc(-c3ccc(OC)cc3)cc(=O)[nH]2)cc1	nt	-0.3%	1.8%	nt	nt	nt
COc1ccccc1N1CCN(c2ncnc3c2c(-c2ccccc2)cn3-c2cccc(C)c2)CC1	nt	2.9%	0.4%	nt	nt	nt
CCN(CC)c1ccc(NC(=O)Cn2c3ncccc3c(=O)n2-c2ccccc2)c(C)c1	nt	-2.1%	1.6%	nt	nt	nt
CCN(CC(=O)Nc1ccccc1C(F)(F)F)C(=O)c1ccc2[nH]c3c(c2c1)CC(C)CC3 (centres undefined)	?	-3.0%	2.0%	-62.4*	-11.5	5.6%
OC(Cc1ccc2ccccc2n1)c1c(Cl)cccc1Cl (centres undefined)	nt	-3.7%	nt	nt	nt	nt
CCc1noc(C)c1C(=O)NNC(=O)c1cc(OC)c(OC)c(OC)c1	-15.4%	0.3%	6.4%	-0.2	21.5	18.4µM*
C/C(=C\c1ccc2c(c1)OCO2)C(=O)c1c(C)cc(C)[nH]c1=O	6.0%	-0.2%	0.2%	-23.2	9.8	-3.3%
CC(=O)N1CC(=O)N=C1SCC(=O)Nc1nc(C)c(-c2ccccc2)s1	?	?	?	-76.7*	-15.7	2.3%
C=C(C)Cn1c(SCC(=O)Nc2cccc(Cl)c2)nc2sc3c(c2c1=O)CCCC3	nt	-3.1%	-3.3%	nt	nt	nt
CN(C)CC(C)(C)NS(=O)(=O)c1ccc(Cl)cc1	14.6µM*	-2.8%	-7.1%	-5.8	-8.7	?
NS(=O)(=O)c1ccc(Cc2ncc(C(F)(F)F)cc2Cl)s1	14.4%	-2.9%	-10.6%	-15.4	-5.4	0.2%
O=S(=O)(c1ccc(S(=O)(=O)N2CCCC2)cc1)N1CCCCC1	5.0%	-0.3%	-2.5%	10.1	-16.7	-2.7%
COc1ccc(/C=C/C(=O)OCc2cccc([N+](=O)[O-])c2)cc1	-5.3%	-5.8%	-6.9%	0.0	-16.8	-2.0%
CC(CN1CCN(CCOCCO)CC1)CN1c2ccccc2Sc2ccc(Cl)cc21 (centres undefined)	nt	?	-5.2%	-25.9	nt	nt
CC(C)c1ccc(S(=O)(=O)c2nnn3c2nc(N2CCOCC2)c2sccc23)cc1	nt	2.1%	-1.9%	nt	nt	nt
COc1ccc(CNCCC(c2ccc(OC(C)C)cc2)C(C)C)cc1OC (centres undefined)	?	-3.7%	-13.6%	-97.7*	-6.1	?
COCCN(Cc1nc2ccccc2c(=O)[nH]1)C(=O)COc1ccccc1-c1ccccc1	?	?	-0.3%	-67.6*	-17.9	-373.3%
Cc1ccsc1-c1cc2nc(NCCCN(C)C)n(C)c(=O)c2s1	nt	-3.4%	nt	0.0	nt	nt
COc1ccc(-c2cc(NC=O)c3ncc(-c4ccc(C(C)=O)cc4)n3c2)cc1OC	nt	?	nt	-70.4*	nt	nt
NNC(=O)COc1ccc2oc3c(c2c1)CCCC3	?	0.7%	-8.3%	2.0	-3.5	-3.8%
